Hits are enriched below; roughly 1.9% of the tested compounds scored in any of these assays.
IEC-6 cytotox – IEC-6 cytotoxicity, counter-screen for KLF5 inhibitors; hit rate 0.78% among 290,000; luminescence viability; inhibition, % at 5 µM; AID 1825; in the data active means inhibition above about 22%;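 further: 0% = plate median of test compound wells and 100% = cytotoxic reference compound wells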
Ba/F3 V617F tox – loss of viability in JAK2V617F-driven Ba/F3 cells; inhibition, % at 5.6 µM; AID 1446; hit rate 1.1% among 220,000; Ba/F3 EpoR-JAK2V617F viability, ATP luminescence;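 active means inhibition above the campaign mean plus 3 SD over all tested compounds, cut at about 24% in these data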;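 further: cytokine-independent growth of Ba/F3 cells driven by EpoR plus mutant JAK2; 0% = DMSO-treated cells and 100% = JAK inhibitor I control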
APP transl inh – APP translation inhibition; SH-SY5Y APP 5'UTR-luciferase reporter, luminescence; inhibition, % at 2 µM; hit rate 0.82% among 190,000; AID 1285;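 active means inhibition above a set limit, derived from the sample mean plus 3 SD, cut at about 45% in these data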
KLF5 inh – kruppel-like factor 5 inhibition. DLD-1 KLF5 promoter-luciferase reporter, luminescence. inhibition, % at 5 µM. hit rate 0.23% among 290,000;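 active means inhibition above a per-plate limit of that plate's mean compound inhibition plus 3 SD, cut at about 60% in these data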;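 further: 0% = DMSO wells and 100% = LY294002 at 200 µM; higher means less KLF5 promoter-driven luciferase light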
BaF3 tox – counter-screen for JAK2V617F inhibitors: parental Ba/F3 viability inhibitors; CellTiter-Glo ATP luminescence; inhibition, % at 5.6 µM; hit rate 1.1% among 220,000;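 active means inhibition above a per-campaign cutoff, the mean inhibition of all tested compounds plus 3 SD, cut at about 27% in these data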;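 further: 0% = DMSO wells and 100% = JAK Inhibitor I control wells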
* marks the source's active call; other numbers are inactive results.

What do the screens show for `COc1ccccc1NC(=S)N(Cc1ccco1)Cc1cc2cccc(C)c2[nH]c1=O`?
IEC-6 cytotox: -1; Ba/F3 V617F tox: 7; APP transl inh: 16; KLF5 inh: -4; BaF3 tox: 7

Results for O=C(/C=C/c1cccs1)c1cc(F)ccc1OC(=O)N1CCOCC1 ?
IEC-6 cytotox: -9; Ba/F3 V617F tox: -5; APP transl inh: -11; KLF5 inh: 5; BaF3 tox: -3

Results for COc1ccc(COc2cc(-c3cccc(OC)c3)nc3ccc(NC(=O)C(C)C)cc23)cc1 ?
IEC-6 cytotox: 12; Ba/F3 V617F tox: 61*; APP transl inh: 14; KLF5 inh: 23; BaF3 tox: 70*

Results for Cc1onc(-c2c(F)cccc2Cl)c1C(=O)NCc1ccc2c(c1)OCO2 ?
IEC-6 cytotox: 1; KLF5 inh: 1

How did CCC1Oc2ccc(C)cc2N(CC(=O)NCc2ccco2)C1=O (centres undefined) do in these assays?
IEC-6 cytotox: -1; Ba/F3 V617F tox: 1; APP transl inh: 4; KLF5 inh: -26; BaF3 tox: 90*

What do the screens show for `O=C(c1cnn2c(C(F)F)cc(-c3ccccc3)nc12)N1CCc2ccccc21`?
IEC-6 cytotox: -1; Ba/F3 V617F tox: 3; APP transl inh: -25; KLF5 inh: -8; BaF3 tox: 4

Results for O=S(=O)(NCc1ccccc1)c1ccc(S(=O)(=O)NCC2CCCO2)cc1 (centres undefined) ?
IEC-6 cytotox: -2; Ba/F3 V617F tox: -4; APP transl inh: 4; KLF5 inh: -3; BaF3 tox: 0

Results for COc1ccc(-n2nc(C(=O)NCC(=O)NCCC3=CCCCC3)c3ccccc3c2=O)c(OC)c1 ?
IEC-6 cytotox: -5; KLF5 inh: -7

How did Cc1sc(N/N=C/c2cc([N+](=O)[O-])ccc2O)nc1-c1ccccc1 do in these assays?
IEC-6 cytotox: 8; Ba/F3 V617F tox: 4; APP transl inh: 50*; KLF5 inh: -19; BaF3 tox: 2

Results for CN(Cc1cccc(Cl)c1Cl)CC(O)COc1ccccc1 (centres undefined) ?
IEC-6 cytotox: 0; KLF5 inh: -19

What do the screens show for `O=C(N/N=C/C(Br)=C\c1ccccc1)c1ccc2nc[nH]c2c1`?
IEC-6 cytotox: 11; Ba/F3 V617F tox: 3; APP transl inh: 83*; KLF5 inh: 31; BaF3 tox: 2

How did COC(=O)c1ccc(COC(=O)c2ccc(S(=O)(=O)N3CCC(C)CC3)cc2)o1 do in these assays?
IEC-6 cytotox: 1; Ba/F3 V617F tox: -2; APP transl inh: 18; KLF5 inh: 11; BaF3 tox: 7

How did O=C1CN2C(=N1)N(Cc1ccccc1)c1ccccc12 do in these assays?
IEC-6 cytotox: 4; Ba/F3 V617F tox: 1; APP transl inh: 13; KLF5 inh: 6; BaF3 tox: 3

What do the screens show for `COc1cc(Br)cc(C2C3=C(CCCC3=O)N(c3ccc(F)cc3)C3=C2C(=O)CCC3)c1O`?
IEC-6 cytotox: -8; Ba/F3 V617F tox: -1; APP transl inh: 0; KLF5 inh: -2; BaF3 tox: 2

What do the screens show for `CC(C)(C)c1ccc(Oc2ccc(NC(=O)c3ccco3)cn2)cc1`?
IEC-6 cytotox: 13; Ba/F3 V617F tox: 80*; KLF5 inh: -32; BaF3 tox: 72*

What do the screens show for `O=C(NCCCn1ccnc1)C(=O)NCC1OCCN1S(=O)(=O)c1ccc2c(c1)OCCO2` (centres undefined)?
IEC-6 cytotox: 2; Ba/F3 V617F tox: -5; KLF5 inh: -5; BaF3 tox: 2

How did FC(F)Oc1ccc(-c2csc(Cc3nnc4n3CCCCC4)n2)cc1 do in these assays?
IEC-6 cytotox: 6; Ba/F3 V617F tox: 6; APP transl inh: 0; KLF5 inh: 11; BaF3 tox: 3

Results for O=C(c1ccc2c(=O)n(-c3ccccc3)c(=S)[nH]c2c1)N1CCCCC1 ?
IEC-6 cytotox: 1; Ba/F3 V617F tox: 45*; APP transl inh: -2; KLF5 inh: -21; BaF3 tox: 64*

How did CCOc1cc(Br)ccc1S(=O)(=O)N1CC(C)OC(C)C1 (centres undefined) do in these assays?
IEC-6 cytotox: 3; Ba/F3 V617F tox: 1; APP transl inh: 12; KLF5 inh: -21; BaF3 tox: 93*

How did Cc1ccc(-c2cc(C(=O)N/N=C/c3c(C)nn(C)c3C)c3ccccc3n2)cc1C do in these assays?
IEC-6 cytotox: 12; Ba/F3 V617F tox: -3; APP transl inh: -11; KLF5 inh: -19; BaF3 tox: 3

What do the screens show for `Cc1ccc(N(C)C(=O)C2CCCN2S(=O)(=O)c2cccc3nsnc23)cc1` (centres undefined)?
IEC-6 cytotox: -2; Ba/F3 V617F tox: 6; KLF5 inh: -11; BaF3 tox: -8

What do the screens show for `CCc1ccccc1S(=O)(=O)Cc1ccc(C(=O)NCc2cccs2)o1`?
IEC-6 cytotox: -2; Ba/F3 V617F tox: 0; APP transl inh: -5; KLF5 inh: -7; BaF3 tox: 8

How did Cc1cc(=O)[nH]c(SCC(=O)Nc2ccc(S(=O)(=O)N3CCOCC3)cc2)n1 do in these assays?
IEC-6 cytotox: 8; Ba/F3 V617F tox: 3; APP transl inh: -7; KLF5 inh: -9; BaF3 tox: 1

Results for CCN(CC)CCNc1cc(C)nc2c1C(=O)C(=O)C=C2N1CCCCC1 ?
IEC-6 cytotox: 11; Ba/F3 V617F tox: 7; APP transl inh: 67*; KLF5 inh: -5; BaF3 tox: -6

Results for CC(=O)Nc1sc(NC(=O)c2ccc([N+](=O)[O-])cc2)nc1-c1cccs1 ?
IEC-6 cytotox: 8; Ba/F3 V617F tox: 11; KLF5 inh: -5; BaF3 tox: 46*

Results for O=[N+]([O-])c1ccccc1C1Nc2cccc3cccc(c23)N1 ?
IEC-6 cytotox: 11; Ba/F3 V617F tox: 79*; APP transl inh: 14; KLF5 inh: 10; BaF3 tox: 100*

Results for CC(=O)/C(N=Nc1c(C)n(C)n(-c2ccccc2)c1=O)=C(\C)O ?
IEC-6 cytotox: -4; Ba/F3 V617F tox: -1; APP transl inh: 79*; KLF5 inh: -24; BaF3 tox: -2

What do the screens show for `Cc1cccc(-c2nnc(SCC(=O)N3CCCC3)o2)c1`?
IEC-6 cytotox: -3; KLF5 inh: -72

How did COc1cc(/C=N/NC(=O)c2nc(-c3ccccc3)n(-c3ccccc3)n2)ccc1O do in these assays?
IEC-6 cytotox: 2; Ba/F3 V617F tox: -1; APP transl inh: 12; KLF5 inh: -17; BaF3 tox: 3

How did CCc1nnc(NC(=O)c2cccc(C(=O)Nc3nnc(CC)s3)n2)s1 do in these assays?
IEC-6 cytotox: 93*; Ba/F3 V617F tox: 3; APP transl inh: 85*; KLF5 inh: 54; BaF3 tox: 12

How did O=C(Nc1nccs1)C12CC3CC(C1)CC(C(=O)Nc1nccs1)(C3)C2 do in these assays?
IEC-6 cytotox: -12; Ba/F3 V617F tox: 50*; APP transl inh: -29; KLF5 inh: 23; BaF3 tox: 24

What do the screens show for `Cn1cc(C(=O)N/N=C/c2c(O)ccc3ccccc23)ccc1=O`?
IEC-6 cytotox: -6; Ba/F3 V617F tox: 1; APP transl inh: 50*; KLF5 inh: 32; BaF3 tox: 7

Results for CC(C)CC(NC(=O)c1ccco1)C(=O)Nc1ccc2c(c1)OCCO2 (centres undefined) ?
IEC-6 cytotox: 4; Ba/F3 V617F tox: 2; APP transl inh: -16; KLF5 inh: -34; BaF3 tox: 6
